Bioassay records deposited in PubChem BioAssay by National Center for Advancing Translational Sciences (NCATS).
Compounds with a hit are over-represented: about 11% of the library has one in this group of screens.
G9a inh: inhibitors of human histone lysine methyltransferase G9a. Q96KQ7. G9a H3K9 monomethylation, AlphaScreen, 2 h. Potency, µM (series often up to 102 µM), most hits filed as inhibitors. actives 8.8% (n = 350,000); also: nearly all actives have a fitted effect of over 75% in size
Target sequence (Q96KQ7 913-1193 limits assumed): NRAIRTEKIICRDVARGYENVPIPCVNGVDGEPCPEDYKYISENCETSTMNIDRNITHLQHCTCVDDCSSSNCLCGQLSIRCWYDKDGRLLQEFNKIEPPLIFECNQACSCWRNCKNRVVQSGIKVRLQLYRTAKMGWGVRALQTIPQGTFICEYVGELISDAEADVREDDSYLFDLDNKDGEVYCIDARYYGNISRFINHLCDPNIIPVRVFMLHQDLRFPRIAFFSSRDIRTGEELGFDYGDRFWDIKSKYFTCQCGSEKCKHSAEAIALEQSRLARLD
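Enzyme 20 nM + cpd, 15 min RT; add b-H3K9 pep 500 nM / SAM 20 uM; 2 h RT; anti-H3K9me1 Ab 0.5 ug/mL + SA donor / anti-rabbit acceptor beads 20 ug/mL each, 10 min; AlphaScreen read.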
Sfp PPTase inh: Sfp phosphopantetheinyl transferase inhibition; actives 3.5% (n = 310,000); Q9F4F7; Potency, µM, most hits filed as inhibitors; AID 1490; Biochemical Sfp PPTase activity, qHTS;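 also: the enzyme is Sfp with the accession as filed and its product quenches rhodamine fluorescence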
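Compounds were incubated with enzyme (final 15 nM) for 15 min at room temperature before substrate addition started the reaction. Fluorescence at 525 nm excitation, 598 nm emission was recorded immediately and after 30 minutes.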
Tau fibril FP: tau fibrillization inhibition (FP); K18 P301L tau heparin fibrillization, Alexa594 FP, 6 h; Potency, µM (top dose mostly 57.7 µM), most hits filed as inhibitors; actives 0.39% (n = 280,000); AID 1468; also: nearly all actives have a fitted effect of over 55% in size
Target sequence (P10636 561-689 P618L limits assumed): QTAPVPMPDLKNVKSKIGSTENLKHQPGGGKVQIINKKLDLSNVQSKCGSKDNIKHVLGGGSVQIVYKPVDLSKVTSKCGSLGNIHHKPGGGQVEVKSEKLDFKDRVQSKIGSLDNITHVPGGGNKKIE
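Quantitative HTS format: compounds meet 15 uM recombinant K18 P301L tau and Alexa 594-tau tracer in 100 mM sodium acetate pH 7; 20 uM heparin triggers fibrillization at 37 C over 6 hr; FP gives the signal.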
Tau fluor counter: counter-screen for tau fibril formation inhibitors | Potency, µM (doses to about 57.7 µM) | actives 0.93% (n = 280,000) | tau K18 P301L Alexa594 fluorescence, heparin fibrillization; also: nearly all actives have a fitted effect of over 55% in size
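Human tau K18 P301L (15 uM unlabeled, 0.24 uM Alexa 594-labeled) in 100 mM sodium acetate pH 7 with 20 uM heparin, 6 hr at 37 C. ThT 30 uM added, 1 hr ambient; Alexa 594 FP and total fluorescence read at 555/632 nm.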
Tau ThT inhib: tau fibrillization inhibition (ThT binding); recombinant tau K18 P301L (four-repeat tau fragment), heparin-induced fibrillization, ThT fluorescence; Potency, µM (doses to about 57.4 µM), most hits filed as inhibitors; actives 2.1% (n = 270,000); AID 1460; also: nearly all actives have a fitted effect of over 55% in size
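K18 P301L tau (15 uM + 0.24 uM Alexa 594-tagged), heparin 20 uM, NaOAc pH 7, 6 h 37 C; ThT 30 uM, 1 h RT, ex 450/em 510 nm.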
FBPA coupling cs: coupling enzyme interference in Giardia aldolase counter-screen. coupling enzyme system counterscreen, AmpLite Red fluorescence. actives 0.67% (n = 290,000). AID 2472. activity change, negative = inhibition, % at 58.2 µM, hits read low; in the data active = activity change below about -30%
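Counterscreen lacking aldolase: glyceraldehyde-3-phosphate coupling-enzyme reagent preincubated 10 min at RT with compound (at 57.5 uM final), then substrate/coupling system with AmpLite Red added; fluorescence read at 525/598 nm after 20 min RT.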
Numbers stand for hits; i = inactive; ? = inconclusive; nt = no result shown; [ ] = remark or other dose. Unless noted, calls follow the shape of the dose curve; as a rule, active = well fitted curve in the direction sought with a large enough effect; inconclusive = small, poorly fitted or top-dose-only effect, or another doubt; inactive = no such curve, though single readings can be large; an effect the other way counts as inactive or inconclusive.

SMILES	G9a inh	Sfp PPTase inh	Tau fibril FP	Tau fluor counter	Tau ThT inhib	FBPA coupling cs
CCOC(=O)c1sc(NC(=O)CSc2n[nH]c(-c3ccncc3)n2)c(C#N)c1C	?	i	i	i	i	i
O=C(CCCN1C(=O)/C(=C\c2ccco2)SC1=S)Nc1ccc2ccccc2c1	25µM	?	i	?	?	i
CN(C)c1ccc(NC(=O)CN2C(=O)c3ccccc3Sc3ccc(C(=O)N4CCCC4)cc32)cc1	4.5µM	nt	i	?	?	nt
CCC1(C)Cc2nc3sc(C(=O)O)c(N)c3cc2CO1 (centres undefined)	3.55µM	28.2µM	i	i	i	i
Cn1c(=O)c2cc(NCc3ccccc3)nnc2n(C)c1=O	14µM	?	i	i	i	-59
COc1ccc(N2C(=O)C(Cl)=C(Nc3c(C)n(C)n(-c4ccccc4)c3=O)C2=O)cc1	8.9µM	45µM	i	i	?	i
CSCCC(NC(=O)c1ccc(Cl)cc1)C(=O)O (centres undefined)	i	i	i	i	i	i
COc1ccc(CCNC(=O)c2ccc(CNS(=O)(=O)c3cc(C)ccc3C)cc2)cc1OC	22.4µM	i	i	i	?	i
COc1ccc(CCNC(=O)c2cnn(-c3cccc(C)c3)c2C2CCN(C(=O)OC(C)(C)C)CC2)cc1OC	i	nt	i	i	i	nt
Clc1ccc(CSc2nnc(-c3ccccn3)n2Cc2ccco2)c(Cl)c1	50µM	50µM	i	i	i	i
O=C(Cc1csc(-c2cccc(Cl)c2)n1)Nc1cccc(S(=O)(=O)NC2=NCCC2)c1	14µM	nt	nt	nt	nt	nt
Oc1ccc2ccccc2c1C=Nc1ccc(N2CCOCC2)cc1	?	i	i	?	5.01µM	i
COc1ccc(C(C[N+](=O)[O-])c2c(C)[nH]n(-c3ccccc3)c2=O)cc1 (centres undefined)	i[2.33 µM]	39.8µM	nt	nt	nt	-39.1
O=c1c(Cc2c(F)cccc2Cl)c(O)ccn1CCc1c[nH]c2ccccc12	?	i	i	?	?	i
Cc1occc1C(=O)Nc1cccc2ccccc12	11µM	i	i	i	i	i
O=C(N/C(=C/c1ccc([N+](=O)[O-])cc1)C(=O)N1CCCC1)c1ccccc1	i	i	nt	nt	nt	i
Cc1cccc(NC(=O)Cn2c(O)c(N=NC(=O)c3ccccc3O)c3ccccc32)c1	i	?	i	?	16µM	i
CC(/C=N/Nc1nnc(C)c(=O)[nH]1)=C\c1ccccc1	10µM	?	i	i	i	i
Cc1ccc(-c2cc(Cc3cccs3)c(=O)[nH]n2)cc1	i	i	i	?	nt	i
OC1CN=C2CCCc3c2n(c2ccc(Cl)cc32)C1 (centres undefined)	?	i	i	i	?	i
Cc1ccc(/C=C/c2nc3sc(C(=O)O)c(C)c3c(=O)[nH]2)cc1[N+](=O)[O-]	7.1µM	79µM	nt	nt	nt	i
Cn1cc(C(CO)Cc2ccccc2)c2ccccc21 (centres undefined)	i[2.33 µM]	nt	nt	nt	nt	nt
CO[C@H]1COC(=O)[C@@H](C)COC(=O)[C@H](C)NC(=O)C/C=C\[C@H]1C	nt	i	i[11.6 µM]	i[11.6 µM]	i[11.5 µM]	i
Cc1cc2ccccn2c1C(C[N+](=O)[O-])c1ccc(N(C)C)cc1 (centres undefined)	10µM	i	?	?	?	i
CCOc1ccc(S(=O)(=O)N2CCN(Cc3ccc4c(c3)OCO4)CC2)cc1C	i	i	nt	nt	nt	i
SMILES	G9a inh	Sfp PPTase inh	Tau fibril FP	Tau fluor counter	Tau ThT inhib	FBPA coupling cs
Cc1ccc(CN2CCN(C3CCN(C(=O)c4ccccc4)CC3)C(=O)C2=O)cc1	i	nt	i	i	i	nt
Cc1cc(C(=O)Cn2nc(C(=O)O)c3ccccc3c2=O)c(C)n1CC(F)(F)F	?	i	i	i	i	i
NC(=O)[C@@H]1CCCNc2c(I)cc([N+](=O)[O-])cc2C(=O)N[C@@H](CO)C(=O)NCC(=O)N1	79µM	i	i	i	i	i
COc1ccc(C(=O)OCC(=O)NC2CCCCCC2)cc1OC	i	nt	nt	nt	nt	nt
CNc1nc(N/N=C/c2ccc([N+](=O)[O-])cc2)nc(Nc2ccccc2)n1	i	i	i	15.8µM[quencher]	3.98µM	i
CO[C@@H](CCOCc1ccccc1)C[C@H]1O[C@H](C(=O)OC(C)C)C=C[C@@H]1C	nt	i	i	i	i	i
COc1ccc(N=Cc2cc(Cc3ccccc3Cl)cc([N+](=O)[O-])c2O)cc1OC	40µM	i	?	i	10µM	i
C#CCOCCOCCOCCNc1nc(N2CCN(C(=O)[C@H]([C@@H](C)CC)n3cc(CCCCN)nn3)CC2)nc(N2CCN(C(=O)[C@H](CCCCN)n3cc(CCCC)nn3)CC2)n1	i[2.33 µM]	nt	nt	nt	nt	nt
CC(=O)C(=Nc1ccccc1Cl)NNc1ccc(Cl)cc1	7.9µM	i	?	?	6.3µM	i
Cc1ccc(C)c(CSc2nnc(-c3ccccn3)n2N)c1	i	i	i	i	i	i
Cc1cc(C(=O)Nc2cccc3ccccc23)c(C)o1	i	i	nt	nt	nt	i
Cc1ccc(NC(=O)c2c3c(nc4ccccc24)C(=O)N(C2CCCCC2)C3)cc1F	i	nt	i	i	i	nt
CCOC(=O)Cc1c(C)c2ccc(N(CC)CC)cc2oc1=O	i	i	?	i	14.1µM	i
O=C(NNC(=S)Nc1ccccc1)c1cccnc1	56.2µM	i	nt	nt	nt	i
CC1(C)N=C(SCc2ccc(F)cc2)c2ccccc2N1	i	nt	i	11µM[quencher]	?	nt
CC(=O)c1cccc(NC(=O)c2cc(=O)[nH]c3ccccc23)c1	44.7µM	i	nt	nt	nt	i
CC(=O)N/C(=N/c1nc(C)cc(C)n1)Nc1cccc(C)c1C	i	i	nt	nt	nt	i
S=C(NNc1ccnc2cc(Cl)ccc12)Nc1ccc(Cl)cc1Cl	?	20µM	?	4µM[quencher]	4µM	i
N#C/C(=C/c1ccc(C(=O)O)cc1)C(=O)NCc1ccccc1	?	18µM	i	i	i	i
O=C(c1ccncc1)N1CCC2(CCN(Cc3nccs3)CC2)CC1	i[12.7 µM]	i	nt	nt	nt	i
O=C(CN1C(=O)CC(c2ccco2)Sc2ccccc21)Nc1cccc(C(F)(F)F)c1 (centres undefined)	i	nt	i	?	i	nt
COc1ccc2c(C)c(CCC(=O)NCCc3ccc(Cl)cc3)c(=O)oc2c1	i	nt	i	i	i	nt
COc1cccc(NC(C)C(=O)Nc2cc([N+](=O)[O-])ccc2Cl)c1 (centres undefined)	i	i	i	?	i	i
COCCN(CCOC)C(=O)C12CCC(C)(C(=O)C1)C2(C)C (centres undefined)	50µM	i	i	i	i	i
CCOc1cc(N2CCOCC2)c(OCC)cc1NC(=O)c1cc(C)cc(C)c1	?	i	i	i	?	i
COc1ccc(N2CCN(C(CNC(=O)C(=O)NCc3cccs3)c3ccco3)CC2)cc1 (centres undefined)	40µM	i	?	i	?	i
Cc1ccc2c(c1)c(=O)c(C(=O)c1ccc3c(c1)OCO3)cn2Cc1ccc(Cl)cc1	i	nt	i	i	?	nt
